Measured values from PubChem BioAssay AID1159580 (chemical genetic matrix, 2015).
Among all 5,500 compounds or so, about 2,000 (36%) were called active. Another 18% or so got no clear call; they are omitted. The list shows a part of the results. Unmarked numbers belong to inactive results. No stated cut-off is given here; in the data, active means normalized growth mostly below about 0.91 (no sharp cut-off); inconclusive means no clear call, values can overlap the other calls; inactive means mostly above about 0.92.

Test: chemical genetic growth profiling, strain panel (AID 1159580);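 further: tested at 20 µM; growth read once vehicle control cultures reached saturation at 30 °C; 1 = growth at the plate median or of vehicle wells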
Conditions: S. cerevisiae deletion strains, growth OD

Molecule O=C(O)c1c2ccccc2cc2ccccc12 has a normalized growth (locus YAL013W, strain DEP1, stronger effect = lower value) of 1.02, a normalized growth (locus YAL021C, strain ccr4, stronger effect = lower value) of 0.973 and a normalized growth (locus YAL026C, strain drs2, stronger effect = lower value) of 1.02. The normalized growth (locus YAL030W, strain snc1, stronger effect = lower value) was 0.99, the normalized growth (locus YBL061C, strain skt5, stronger effect = lower value) was 1 and the normalized growth (locus YBR009C, strain hhf1, stronger effect = lower value) was 0.989. The normalized growth (locus YBR021W, strain FUR4, stronger effect = lower value) was 0.967, the normalized growth (locus YBR023C, strain chs3, stronger effect = lower value) was 1.01 and the normalized growth (locus YBR171W, strain sec66, stronger effect = lower value) was 0.994. It also gave a normalized growth (locus YBR229C, strain ROT2, stronger effect = lower value) of 1.02, a normalized growth (locus YBR231C, strain swc5, stronger effect = lower value) of 1.01 and a normalized growth (locus YBR279W, strain paf1, stronger effect = lower value) of 0.959. For the same molecule, the normalized growth (locus YCL011C, strain gbp2, stronger effect = lower value) was 0.998, the normalized growth (locus YCL016C, strain dcc1, stronger effect = lower value) was 1.01 and the normalized growth (locus YCL029C, strain bik1, stronger effect = lower value) was 0.992. For the same molecule, the normalized growth (locus YCL061C, strain MRC1, stronger effect = lower value) was 1, the normalized growth (locus YCL069W, strain vba3, stronger effect = lower value) was 1.01 and the normalized growth (locus YCR088W, strain abp1, stronger effect = lower value) was 0.996. It also gave a normalized growth (locus YDL005C, strain med2, stronger effect = lower value) of 0.99, a normalized growth (locus YDL035C, strain GPR1, stronger effect = lower value) of 1 and a normalized growth (locus YDL040C, strain nat1, stronger effect = lower value) of 0.991. For the same molecule, the normalized growth (locus YDL074C, strain BRE1, stronger effect = lower value) was 1.03, the normalized growth (locus YDL101C, strain DUN1, stronger effect = lower value) was 1.02 and the normalized growth (locus YDL134C, strain PPH21, stronger effect = lower value) was 1.01. The normalized growth (locus YDL185W, strain tfp1, stronger effect = lower value) was 0.953, the normalized growth (locus YDL192W, strain arf1, stronger effect = lower value) was 0.98 and the normalized growth (locus YDR001C, strain nth1, stronger effect = lower value) was 0.991. It also gave a normalized growth (locus YDR069C, strain doa4, stronger effect = lower value) of 0.991, a normalized growth (locus YDR101C, strain arx1, stronger effect = lower value) of 0.983 and a normalized growth (locus YDR137W, strain rgp1, stronger effect = lower value) of 0.965. The normalized growth (locus YDR150W, strain NUM1, stronger effect = lower value) was 1.02, the normalized growth (locus YDR159W, strain sac3, stronger effect = lower value) was 1.03 and the normalized growth (locus YDR162C, strain NBP2, stronger effect = lower value) was 1.03. The normalized growth (locus YDR195W, strain ref2) was 1.26 [resistant] (active), the normalized growth (locus YDR297W, strain sur2, stronger effect = lower value) was 0.99 and the normalized growth (locus YDR318W, strain mcm21, stronger effect = lower value) was 0.976. The normalized growth (locus YDR334W, strain swr1, stronger effect = lower value) was 1, the normalized growth (locus YDR335W, strain msn5, stronger effect = lower value) was 1 and the normalized growth (locus YDR388W, stronger effect = lower value) was 0.98. The normalized growth (locus YDR392W, strain spt3, stronger effect = lower value) was 0.906, the normalized growth (locus YDR502C, strain sam2, stronger effect = lower value) was 0.986 and the normalized growth (locus YEL003W, strain gim4, stronger effect = lower value) was 0.994. For the same molecule, the normalized growth (locus YEL037C, strain rad23, stronger effect = lower value) was 1.01, the normalized growth (locus YEL061C, strain CIN8 (second series), stronger effect = lower value) was 0.993 and the normalized growth (locus YEL061C, strain CIN8, stronger effect = lower value) was 1.01. The normalized growth (locus YER015W, strain faa2, stronger effect = lower value) was 1.01, the normalized growth (locus YER016W, strain bim1, stronger effect = lower value) was 1.01 and the normalized growth (locus YER110C, stronger effect = lower value) was 0.964. The normalized growth (locus YER111C, strain swi4, stronger effect = lower value) was 0.997, the normalized growth (locus YER155C, strain BEM2 (second series), stronger effect = lower value) was 1.01 and the normalized growth (locus YER155C, strain BEM2, stronger effect = lower value) was 1.01. It also gave a normalized growth (locus YER167W, strain BCK2, stronger effect = lower value) of 1.02, a normalized growth (locus YFR010W, strain ubp6, stronger effect = lower value) of 1.01 and a normalized growth (locus YGL078C, strain dbp3, stronger effect = lower value) of 0.969. The normalized growth (locus YGL086W, strain mad1, stronger effect = lower value) was 0.984, the normalized growth (locus YGL167C, strain pmr1, stronger effect = lower value) was 1 and the normalized growth (locus YGL173C, strain kem1, stronger effect = lower value) was 0.996. The normalized growth (locus YGL227W, strain vid30, stronger effect = lower value) was 1, the normalized growth (locus YGL240W, strain doc1, stronger effect = lower value) was 0.964 and the normalized growth (locus YGL248W, strain PDE1, stronger effect = lower value) was 1.02. The normalized growth (locus YGL253W, strain hxk2, stronger effect = lower value) was 1.01, the normalized growth (locus YGR078C, strain PAC10, stronger effect = lower value) was 1.01 and the normalized growth (locus YGR135W, strain pre9, stronger effect = lower value) was 0.971. For the same molecule, the normalized growth (locus YGR229C, strain SMI1, stronger effect = lower value) was 1.02, the normalized growth (locus YGR252W, strain gcn5, stronger effect = lower value) was 0.955 and the normalized growth (locus YHR013C, strain ard1, stronger effect = lower value) was 0.926. It also gave a normalized growth (locus YHR027C, strain rpn1, stronger effect = lower value) of 1.01, a normalized growth (locus YHR030C, strain SLT2, stronger effect = lower value) of 1.01 and a normalized growth (locus YHR079C, strain IRE1 (second series), stronger effect = lower value) of 0.989. For the same molecule, the normalized growth (locus YHR094C, strain hxt1, stronger effect = lower value) was 0.987, the normalized growth (locus YHR129C, strain ARP1, stronger effect = lower value) was 1.02 and the normalized growth (locus YHR142W, strain chs7, stronger effect = lower value) was 0.987. The normalized growth (locus YHR200W, strain rpn10, stronger effect = lower value) was 0.977, the normalized growth (locus YIL066C, strain RNR3, stronger effect = lower value) was 0.981 and the normalized growth (locus YIL073C, strain SPO22, stronger effect = lower value) was 0.924. It also gave a normalized growth (locus YIL125W, strain kgd1, stronger effect = lower value) of 0.959, a normalized growth (locus YIR030C, strain dcg1, stronger effect = lower value) of 0.987 and a normalized growth (locus YJL092W, strain hpr5, stronger effect = lower value) of 1.01. The normalized growth (locus YJL095W, strain BCK1 (second series), stronger effect = lower value) was 0.988, the normalized growth (locus YJL095W, strain BCK1, stronger effect = lower value) was 1 and the normalized growth (locus YJL115W, strain asf1, stronger effect = lower value) was 0.997. For the same molecule, the normalized growth (locus YJL129C, strain trk1, stronger effect = lower value) was 1, the normalized growth (locus YJL134W, strain LCB3, stronger effect = lower value) was 1.01 and the normalized growth (locus YJL154C, strain vps35, stronger effect = lower value) was 0.988. For the same molecule, the normalized growth (locus YJL164C, strain tpk1, stronger effect = lower value) was 0.969, the normalized growth (locus YJL166W, strain qcr8, stronger effect = lower value) was 0.973 and the normalized growth (locus YJL168C, strain set2, stronger effect = lower value) was 0.971. The normalized growth (locus YJL187C, strain SWE1 (second series), stronger effect = lower value) was 1.01 and the normalized growth (locus YJL187C, strain SWE1, stronger effect = lower value) was 0.985.
